# From PubChem BioAssay (NCI)
# Values joined by “and” are separate entries in the source; they are usually repeats but may differ in a detail not shown here. Equal entries are not always repeated. About 83,000 compounds went through this panel and 20% of them were active in at least one assay; those are over-represented in the sample as a whole.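 Plates (96-well) were seeded with cells, treated with compound at one concentration, and incubated for 48 hours before percent growth was determined.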 Active and inactive are the calls of the source. The calls were made as follows: active = growth percent below 10; inactive = the rest.
# Assays:
# Experiment in all cases: NCI-60 one-dose screen, 48 h (100 = growth as untreated, 0 = no growth, -100 = all killed)
# Conditions in all cases: 10 µM unless noted
# T-47D breast = system: T-47D breast
# BT-549 breast = system: BT-549 breast
# MDA-MB-435 melanoma = system: MDA-MB-435 melanoma
# SW-620 colon = system: SW-620 colon
# MCF7 breast = system: MCF7 breast
# HCT-116 colon = system: HCT-116 colon
# HCC-2998 colon = system: HCC-2998 colon
# KM12 colon = system: KM12 colon
SMILES,growth (T-47D breast),growth (BT-549 breast),growth (MDA-MB-435 melanoma),growth (SW-620 colon),growth (MCF7 breast),growth (HCT-116 colon),growth (HCC-2998 colon),growth (KM12 colon)
CCOC(=O)c1ccc(N2C(=O)C(Cl)(c3ccccc3)C2c2ccco2)cc1 (stereo not given),30.4% (inactive),76.5% (inactive),93.4% (inactive),77.6% (inactive),62.4% (inactive),54% (inactive),95.8% (inactive),83.5% (inactive)
O=[N+]([O-])c1ccc(N/N=C/C2CCCCCC2)c([N+](=O)[O-])c1,84% (inactive),91% (inactive),87.6% (inactive),79% (inactive),94.8% (inactive),103% (inactive),106% (inactive),71.6% (inactive)
O=C(/C=C/C=C/c1ccc2c(c1)OCO2)N1CCCCC1,90.8% (inactive) and 103% (inactive),108% (inactive),98.9% (inactive) and 104% (inactive),106% (inactive) and 101% (inactive),101% (inactive) and 82.8% (inactive),103% (inactive) and 98.1% (inactive),102% (inactive) and 130% (inactive),98.2% (inactive) and 95% (inactive)
OCc1cccc(F)c1,94.6% (inactive),104% (inactive),98.6% (inactive),50% (inactive),62.1% (inactive),55.2% (inactive),99.4% (inactive),108% (inactive)
CC1(C)CC(=O)NC1=O,91.5% (inactive),104% (inactive),94.9% (inactive),107% (inactive),93.6% (inactive),96.5% (inactive),102% (inactive),102% (inactive)
O=C(O)c1ccc2c3ccc(C(=O)O)c4c(C(=O)O)ccc(c5ccc(C(=O)O)c1c25)c43,97.2% (inactive),64.8% (inactive),101% (inactive),97.5% (inactive),93.3% (inactive),90.1% (inactive),76.9% (inactive),100% (inactive)
COc1ccc2nccc(Cl)c2c1,122% (inactive),98.4% (inactive),108% (inactive),101% (inactive),98.5% (inactive),103% (inactive),115% (inactive),92.8% (inactive)
N=c1sc2ccccc2n1CC(=O)O,95.8% (inactive),99.2% (inactive),113% (inactive),103% (inactive),99% (inactive),95.7% (inactive),108% (inactive),106% (inactive)
S=c1nn[nH]n1C1CCCCC1,124% (inactive),125% (inactive),102% (inactive),99.8% (inactive),101% (inactive),101% (inactive),113% (inactive),110% (inactive)
C/C(CC(C)C)=N/NC(N)=S,39% (inactive),107% (inactive),104% (inactive),85.4% (inactive),21.3% (inactive),11.8% (inactive),101% (inactive),101% (inactive)
Cn1c(-c2ccccc2)cc(=O)cc1-c1ccccc1,97.1% (inactive),86.8% (inactive),116% (inactive),51.7% (inactive),53.3% (inactive),61.6% (inactive),127% (inactive),98.5% (inactive)
CCN(CC)Cc1cc2[nH]c3c4ccc(Cl)cc4ncc3c2cc1OC,99.2% (inactive) and 94.2% (inactive),75.1% (inactive) and 82.2% (inactive),1.09% (active) and 44% (inactive),4.64% (active) and 25.5% (inactive),16.5% (inactive) and 64.2% (inactive),-3.8% (active) and 7.95% (active),83.6% (inactive) and 101% (inactive),2.32% (active) and 42.7% (inactive)
COc1cc(Cl)ccc1C,94.9% (inactive),102% (inactive),102% (inactive),52.8% (inactive),56.8% (inactive),59% (inactive),105% (inactive),92.8% (inactive)
O=C(c1ccc(Cl)cc1)C1C(c2ccccc2)C1[N+](=O)[O-] (stereo not given),89.3% (inactive),99.3% (inactive),114% (inactive),104% (inactive),96% (inactive),106% (inactive),96.9% (inactive),97.9% (inactive)
Cc1cc(O)c(C(C)C)cc1N=O,82.5% (inactive) and 90.9% (inactive),114% (inactive) and 95.9% (inactive),99.5% (inactive) and 117% (inactive),123% (inactive) and 104% (inactive),90.8% (inactive) and 94.9% (inactive),94.4% (inactive) and 93.8% (inactive),98.1% (inactive) and 102% (inactive),109% (inactive) and 110% (inactive)
COc1ccc(/C=N/Nc2nc3ccccc3s2)cc1,86.6% (inactive),97.6% (inactive),83.3% (inactive),94.8% (inactive),61.1% (inactive),83.3% (inactive),104% (inactive),87.6% (inactive)
O=[N+]([O-])c1ccc(NC2CCCCC2)nc1,102% (inactive),114% (inactive) and 106% (inactive),102% (inactive) and 112% (inactive),103% (inactive) and 109% (inactive),110% (inactive) and 102% (inactive),108% (inactive) and 101% (inactive),105% (inactive) and 96.3% (inactive),111% (inactive) and 103% (inactive)
O=C(N=C1C(=O)C2(CCCCC2)C2(N=C(c3ccccc3)OC2=O)C12CCCCC2)c1ccccc1 (stereo not given),35.7% (inactive),86.9% (inactive),89.1% (inactive),–,51.3% (inactive),39.5% (inactive),59.2% (inactive),55.6% (inactive)
O=C(O)COc1ccccc1F,107% (inactive),108% (inactive),108% (inactive),104% (inactive),107% (inactive),95.5% (inactive),111% (inactive),104% (inactive)
C=CCN1C(=O)c2ccccc2C1=O,118% (inactive),96.8% (inactive),106% (inactive),–,98.6% (inactive),99.2% (inactive),104% (inactive),110% (inactive)
COC(=O)c1nc(N)nc(C(=O)OC)c1C(=O)c1ccc(F)cc1,105% (inactive),120% (inactive),107% (inactive),–,97.1% (inactive),110% (inactive),110% (inactive),107% (inactive)
